From PubChem BioAssay
HT1080-NT tox: kills 2HG-producing HT-1080-NT fibrosarcoma cells | Potency, µM (titrated, usually from 46.1 µM), without a hit: at the highest dose activity, negative = less viability, most hits filed as cytotoxic | HT-1080-NT fibrosarcoma viability, CellTiter-Glo ATP luminescence, 48 h | 360,000 compounds, 1.6% hits;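 further: NT is the 2HG producing partner of a matched IDH1 knockdown line; 0% = DMSO-treated cells and -100% = media-only wells without cells; nearly all actives have a fitted effect of over 55% in size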
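HT-1080-NT fibrosarcoma cells (2HG-overproducing), 750 cells/well in RPMI with 5% FBS, dosed after 2 h and incubated 48 h at 37C. CellTiter-Glo luminescence normalized to DMSO and no-cell wells; concentration-response curves fitted and classed.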
KB-V1 cytotox: KB-V1 MDR subline cytotoxicity. KB-V1 MDR cells viability, CellTiter-Glo, 72 h. Potency, µM (top dose mostly 46.1 µM), hits mostly cytotoxic. 400,000 compounds, 3.4% hits; further: nearly all actives have a fitted effect of over 60% in size
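Luminescent ATP read-out (CellTiter-Glo, 10 min) measures survival of drug-selected KB-V1 MDR cells after 72 h, 37 degrees C compound exposure. Medium: phenol-red-free DMEM, 10% FBS. Values from fitted concentration-response curves.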
HT1080 IDH1KD tx: kills HT-1080 cells with IDH1 knockdown. HT-1080 IDH1 knockdown viability, ATP luminescence, 48 h. Potency, µM (series often up to 46.1 µM), inactives show top-dose activity, negative = toxicity, usual class: cytotoxic. 360,000 compounds, 2% hits;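 further: 0% = DMSO wells and -100% = cell-free medium wells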
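Using the IDH1-knockdown HT-1080 line run in the same batch and compound series as the NT line, viability after 48 h at 37 °C was determined by CellTiter-Glo luminescence and expressed as % activity.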
KB-3-1 cytotox: kills parental KB-3-1 adenocarcinoma cells | 400,000 compounds, 1.4% hits | Potency, µM (highest dose often 46.1 µM), hits mostly cytotoxic | KB-3-1 viability, CellTiter-Glo ATP luminescence, 72 h; further: nearly all actives have a fitted effect of over 60% in size
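Multi-concentration cytotoxicity screen in KB-3-1 cells grown in DMEM lacking phenol red with 10% FBS. After 72 h at 37 °C with compound, ATP-dependent luminescence was recorded.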
* = called active by the depositor; i = inactive; ? = inconclusive; . = not tested or not shown; [ ] = remark or other dose. Sampled rows, rich in hits. Any-hit rate of the full collection: about 5.7%. The call rests on the fitted dose curve; in most records, active means well fitted curve in the direction sought with a large enough effect; inconclusive means small, poorly fitted or top-dose-only effect, or another doubt; inactive means no such curve, though single readings can be large; an effect the other way counts as inactive or inconclusive. Unless noted, on the % scale 0 is the no-effect control and ±100 the full control effect; potency means the concentration at half of the fitted maximal effect.

SMILES	HT1080-NT tox	KB-V1 cytotox	HT1080 IDH1KD tx	KB-3-1 cytotox
CCOC(=O)[C@]12CCCC=C1N(CCC1=CCCCC1)C(=O)[C@H](CC(=O)NCC13CC4CC(CC(C4)C1)C3)C2	?	18µM*	?	?
O=C(CCl)N1CCCC1c1ccc2c(c1)OCCO2 (stereo not drawn)	23µM*	?	18µM*	?
c1ccc2sc(C3CCN(Cc4nnnn4Cc4ccc5c(c4)OCO5)CC3)nc2c1	-3%	16µM*	-4%	23µM*
c1ccc(N2CCN(Cc3ccnc4ccccc34)CC2)cc1	-4%	i	?	16µM*
Cc1cc2c3c(c1)C(C)CC(C)(C)N3C(=O)C2=O (stereo not drawn)	-5%	i	-11%	i
CN(C)C(CNS(=O)(=O)c1ccc(Cl)cc1F)c1ccco1 (stereo not drawn)	-4%	18µM*	0%	i
CCN(CC)C(=O)CSc1nc2c(c(=O)n(C)c(=O)n2C)n1Cc1ccccc1	.	i	.	i
C=CCN(CC=C)S(=O)(=O)c1ccc2nc(NC(=O)C3CCCO3)sc2c1 (stereo not drawn)	?	8.2µM*	?	?
CCn1c2ccccc2c2cc(NC(=O)COC(=O)c3cc(Cl)c(N)cc3OC)ccc21	-17%	i	-25%	i
CNC(=O)CSc1nnc(-c2ccncc2)n1Cc1ccccc1	-4%	i	-5%	i
N#CC1=C(N)Oc2c(ccc3cccnc23)C1c1cccnc1 (stereo not drawn)	7.3µM*	?	8.2µM*	?
COc1ccc(-c2nc(Cn3c(SCc4ccc(F)cc4)nc4ccncc43)c(C)o2)cc1OC	23µM*	i	?	?
O=Cc1cc(N=Nc2cccc(C(=O)O)c2)ccc1O	?	i	15µM*	?
C=CC[n+]1c(-c2ccc(OCC)cc2)csc1NNC(=O)Nc1ccccc1	?	18µM*	?	18µM*
COc1cccc(-c2cnc3c(NC=O)cc(-c4ccccc4)cn23)c1	5.8µM*	7.3µM*	2.6µM*	5.2µM*
CCS(=O)(=O)N1CC(=O)N(c2cccc(C)c2C)C(C)(C(=O)NC2CCCCC2)C1 (stereo not drawn)	.	i	.	i
N#C/C(=C(/O)COc1ccccc1)c1nc2ccccc2s1	0%	i	7%	?
Cn1cc(-c2coc3c(C(=O)Nc4ccccc4)cccc23)cn1	-18%	10µM*	-9%	i
O=C(C[C@H]1C[C@H](C(=O)N2CCOCC2)[C@@]2(CCC3CCCC3)c3[nH]c4cc(-c5ccco5)ccc4c3CCN2C1=O)NCCc1ccccn1	21µM*	?	?	?
CC1=C(SCc2ccccc2)C(=O)c2ccccc2C1=O	9.2µM*	?	26µM*	?
CCn1c(CC2C(=O)N(C)c3ccccc32)nc2ccccc2c1=O (stereo not drawn)	.	i	.	i
Cc1cccc2cc(C#N)c(SCC(=O)N3CCC(C)CC3)nc12	-8%	?	-2%	i
COc1ccccc1CNc1nc(NCc2ccccc2)nc2ccsc12	26µM*	i	18µM*	i
Cc1ccc(-n2c(C)cc(C3N=C(N)Nc4nc5ccccc5n43)c2C)c(C)c1 (stereo not drawn)	?	i	20µM*	i
O=C(/C=C/c1ccccc1)NC(=S)Nc1ccc(N2CCOCC2)cc1	7.9µM*	i	?	i
SMILES	HT1080-NT tox	KB-V1 cytotox	HT1080 IDH1KD tx	KB-3-1 cytotox
CCOC(=O)C1=C(c2ccccc2)OC(N)=C(C#N)C1c1cccs1 (stereo not drawn)	-2%	?	?	i
CC(C)NC(=O)c1ccc(CN2CCC(Cc3ccccc3)CC2)cc1	10%	i	4%	i
CCCc1nc2sc3c(SCC(=O)NCc4ccco4)ncnc3c2c2c1CCC2	-7%	12µM*	-3%	?
Cc1ccc(-c2nnc(Nc3ccc(Br)cc3)c3ccccc23)cc1S(=O)(=O)N1CCCCC1	.	i	.	i
CCn1c(N2CCN(S(=O)(=O)c3ccc(OC)cc3)CC2)nc2ccccc21	-29%	13µM*	?	i
COc1ccc2nc3cc(Cl)ccc3c(C#N)c2c1	8%	i	9%	i
CN(CC(=O)NCCc1ccc(S(N)(=O)=O)cc1)Cc1ccc(Cl)cc1Cl	-28%	16µM*	-10%	?
CCCOc1ccc(C2c3c(oc4ccccc4c3=O)C(=O)N2c2nnc(C(C)C)s2)cc1 (stereo not drawn)	.	i	.	i
CCN(CC)C(=O)c1cccc(-c2csc(C(C)(O)c3cccc(OC)c3)n2)c1 (stereo not drawn)	-4%	i	?	i
CSc1nnc2c3ccccc3n(CCc3ccccc3)c2n1	-16%	i	?	9.2µM*
Clc1ccccc1Cn1nnc2c(N3CCOCC3)nc(C3CC3)nc21	0%	3.7µM*	2%	i
COc1ccc(NS(=O)(=O)c2ccc(NS(=O)(=O)c3ccc(SC)cc3)cc2)c(OC)c1	-7%	?	-11%	i
Cc1ccc(CNC(=O)C(=O)NCC2OCCCN2S(=O)(=O)c2cccs2)cc1 (stereo not drawn)	0%	i	-9%	i
CCN1CCOC(=O)C1CC(=O)Nc1ccc(C)c(Cl)c1 (stereo not drawn)	.	?	.	i
Cc1ccc(Cl)cc1N1CCN(C(=O)C2CCN(S(C)(=O)=O)CC2)CC1	-2%	i	-6%	i
COc1ccccc1CNc1nc(NCc2ccccc2F)c2sccc2n1	23µM*	18µM*	21µM*	?
CN(C)c1ccc(CNC(=O)C2(C)Cc3c(-c4cccc(C(F)(F)F)c4)ccnc3O2)cc1 (stereo not drawn)	?	?	18µM*	?
Cc1cnc2c(C)cccc2c1/C=C/c1ccc(N(C)C)cc1	.	i	.	?
CCNC(=S)N=Nc1c(O)[nH]c2ccc([N+](=O)[O-])cc12	-27%	?	5.8µM*	i
Cc1ccc(NC2=NCC(=O)N2Cc2cccs2)cc1C	-2%	i	-19%	i
CCc1cccc(N2C(=O)CSC23C(=O)Nc2ccccc23)c1 (stereo not drawn)	.	?	.	i
O=C1NC(Cc2ccc(O)cc2)c2nc3ccccc3c(=O)n2-c2ncccc21 (stereo not drawn)	-16%	i	-6%	i
O=c1oc2c(O)cccc2cc1-c1nc2ccccc2[nH]1	-4%	i	-9%	21µM*
COc1ccc(COC(=O)c2sc3nc4n(c(=O)c3c2C)CCC4)cc1	6%	8.2µM*	?	i
CCNc1nc(NCC)nc(-n2nc(C)cc2C)n1	2µM*	?	0.89µM*	i
SMILES	HT1080-NT tox	KB-V1 cytotox	HT1080 IDH1KD tx	KB-3-1 cytotox
COc1ccccc1C(=O)Nc1ccccc1SC(=O)c1ccccc1OC	18µM*	i	?	?
CN(C)c1ccc(CNC(=O)c2ccc(Cn3c(SCc4ccccc4)nc4cccnc43)cc2)cc1	.	i	.	i
Cn1nc(C(F)(F)F)c(-c2ccc(F)cc2)c1NC(=O)Nc1ccc(F)cc1	23µM*	?	?	?
NC(Cc1ccc(C(F)(F)F)cc1)c1csc(NC(=O)NCCc2ccccc2)n1 (stereo not drawn)	23µM*	i	18µM*	?
COc1ccc(CC(=O)NO)cc1OC	22%	.	22%	.
O=C(Nc1ccccc1Cl)c1ccc([N+](=O)[O-])o1	?	i	21µM*	23µM*
